Measured values published in the OligoGym collection.

What was measured:
Assay in all cases: pooled miR-30 sensor sort-seq; sequence = guide strand
Details in all cases: shRNA
TBC1D10A = target: TBC1D10A
TAS1R2 = target: TAS1R2
TBC1D7 = target: TBC1D7
TAS2R31 = target: TAS2R31
Further: reference of the scale not given here.

TTCTGCATCCAAGATAGCCTTG
sensor-assay potency score (higher = more potent) (TBC1D10A): -0.737

ATAGGTGTCGCTGCTCACCAGC
sensor-assay potency score (higher = more potent) (TAS1R2): -0.83

TTTAATTGGTTCACAAAGCGTC
sensor-assay potency score (higher = more potent) (TBC1D7): -0.134

TAGAAGGTCATGCTGAGGGTGA
sensor-assay potency score (higher = more potent) (TAS1R2): -0.126

TTGTTGATCTCCTCCACCGCAA
sensor-assay potency score (higher = more potent) (TAS1R2): -0.437

TACAGTCGCATCTGAAAGGTAC
sensor-assay potency score (higher = more potent) (TAS2R31): -0.71

TTCGACAGCTACAAAAACTAGG
sensor-assay potency score (higher = more potent) (TBC1D7): -0.269

TTACGATACATCATCACCTTGG
sensor-assay potency score (higher = more potent) (TBC1D7): 0.3

TTCATCTTCAGTGTGGTTGAGG
sensor-assay potency score (higher = more potent) (TAS1R2): -0.161

TTTTACACAAAGAACACCCCAC
sensor-assay potency score (higher = more potent) (TBC1D10A): 0.708

TTTCTCGCTGTAGTAGCCGGGC
sensor-assay potency score (higher = more potent) (TBC1D10A): -0.648

TTCTTTTCTTCAACTCCACGAA
sensor-assay potency score (higher = more potent) (TBC1D7): -0.5

TAGGCAGACATGAAGGTGCAGA
sensor-assay potency score (higher = more potent) (TAS1R2): -0.389

TTCTGCTGTAACTTCACCTTGC
sensor-assay potency score (higher = more potent) (TBC1D10A): 0.827

TTTGTTATCTTCTCTGCACTGT
sensor-assay potency score (higher = more potent) (TBC1D7): 0.575

TAACAGCAAAAAACATAGCAGG
sensor-assay potency score (higher = more potent) (TAS2R31): -0.785

TAGCACACATCCACGATCTCAT
sensor-assay potency score (higher = more potent) (TAS1R2): 0.125

TTCATATTCATCTTCAGTGTGG
sensor-assay potency score (higher = more potent) (TAS1R2): 0.0168

AATAGAACCACTACCACACTGG
sensor-assay potency score (higher = more potent) (TAS2R31): 0.475

TTGTGCTTCTTGGCCATCCATT
sensor-assay potency score (higher = more potent) (TBC1D10A): -1.02

TAGAACCACTACCACACTGGAA
sensor-assay potency score (higher = more potent) (TAS2R31): -1.01

TTGAGCATGTCCAGCCACTTGG
sensor-assay potency score (higher = more potent) (TBC1D10A): -0.533

TTCACAGAAGAACATGTCCCAG
sensor-assay potency score (higher = more potent) (TBC1D10A): -0.889

TTGTCTCGCAGCTCATCGCTGA
sensor-assay potency score (higher = more potent) (TAS1R2): -0.453

TTACAGTCGCATCTGAAAGGTA
sensor-assay potency score (higher = more potent) (TAS2R31): -0.265

TCCAATAACAAATAGAACCACT
sensor-assay potency score (higher = more potent) (TAS2R31): -1.14

TTCTTTTGTCCGTACAATCTCT
sensor-assay potency score (higher = more potent) (TAS2R31): -0.58

TTGATCTTCCAAGTCAAGTTTC
sensor-assay potency score (higher = more potent) (TAS2R31): -0.849

TTGTTATCTTCTCTGCACTGTT
sensor-assay potency score (higher = more potent) (TBC1D7): -0.778

TTAACAGCAAAAAACATAGCAG
sensor-assay potency score (higher = more potent) (TAS2R31): -0.409
